Results filed as inconclusive are left out. The source made the active and inactive calls. The call rests on the fitted dose curve.
molecular target: 5-hydroxytryptamine receptor 2A (Homo sapiens) (UniProt P28223); experiment: 5-hydroxytryptamine receptor 2A (HTR2A) small molecule antagonists, cell-based qHTS assay (AID 1963586); settings: HTR2A-CHO cells, DOI-induced calcium flux, fluorescence; series mostly up to 61.5 µM; activity, negative = inhibition: at the top concentration; further: nearly all actives have a fitted effect of over 45% in size
Sequence (P28223 whole entry, looked up): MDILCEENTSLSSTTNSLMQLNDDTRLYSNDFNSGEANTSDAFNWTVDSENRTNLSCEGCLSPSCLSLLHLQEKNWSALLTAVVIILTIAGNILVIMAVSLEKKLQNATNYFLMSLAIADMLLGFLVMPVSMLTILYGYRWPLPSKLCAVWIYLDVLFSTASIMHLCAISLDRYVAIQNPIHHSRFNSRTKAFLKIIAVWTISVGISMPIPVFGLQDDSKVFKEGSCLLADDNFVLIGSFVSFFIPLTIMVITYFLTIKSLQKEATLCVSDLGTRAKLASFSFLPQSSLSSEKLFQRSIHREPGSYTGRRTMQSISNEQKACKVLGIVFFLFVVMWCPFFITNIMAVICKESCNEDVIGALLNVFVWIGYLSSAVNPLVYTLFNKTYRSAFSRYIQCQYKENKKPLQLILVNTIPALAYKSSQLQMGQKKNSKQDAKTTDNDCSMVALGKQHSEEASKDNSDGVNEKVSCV
From the text: National Center for Advancing Translational Sciences [NCATS]
Division of Preclinical Innovation [DPI]
U.S. Environmental Protection Agency [EPA]
National Institutes of Environmental Health Sciences [NIEHS]
National Toxicology Program [NTP]
U.S. Food and Drug Administration [FDA]
The HTR2A receptor is a subtype of the 5-HT2 receptor that belongs to the serotonin receptor family and is a G protein-coupled receptor (GPCR). The HTR2A-CHO cell line stably expressing human 5-hydroxytryptamine receptor 2A (HTR2A) can be used for screening antagonists of interactions between 5-HT2 and its ligands. The HTR2A-CHO calcium flux assay is a homogeneous fluorescence-based assay for detecting the intracellular calcium level using FDSS kinetic plate reader system.
Tox21 Assay Protocol Summary:
HTR2A-CHO cells were dispensed at 2000 cells/3uL/well in 1536-well black-clear bottom plates using a Multidrop Dispenser. After the assay plates were incubated at a 37 C/5% CO2 incubator for 18 h, 3 uL of Dye Loading Buffer was transferred to the assay plate by a Flying Reagent Dispenser. The assay plates were incubated at 37 C for 1h. For antagonist mode, 23 nL of compounds dissolved in DMSO, positive controls or DMSO only was transferred to the assay plate by a pin tool. After 5 min incubation at room temperature, 1.5 uL of 4-Iodo-2,5-dimethoxy-alpha-methylbenzeneethanamine hydrochloride (DOI) at 4nM was added to each well. The fluorescence intensity in the plates was measured using FDSS 7000EX kinetic plate reader for 3 min at 1 sec intervals.
On the % scale 0 is the no-effect control and ±100 the full control effect; potency means the concentration at half of the fitted maximal effect.

SMILES | activity, negative = inhibition | Potency
Nc1cccnc1N | 0.861% (inactive) | –
CC1=NN(c2ccc(S(=O)(=O)O)cc2)C(=O)C1N=Nc1ccccc1 (stereo not given) | 1.48% (inactive) | –
CC(=O)OC(C)OC(=O)C(C)c1ccc(-c2ccccc2)c(F)c1 (stereo not given) | -10.9% [at 28.5 µM] (inactive) | –
O=C(O)CCc1nc2ccccc2[nH]1 | -0.669% [at 28.5 µM] (inactive) | –
O=C(Nc1cccc(C(F)(F)F)c1)c1cc(Br)cc(Br)c1O | -12.5% (inactive) | –
C/C(C=O)=C\c1ccccc1 | -6.5% (inactive) | –
O=C[C@@H](O)[C@H](O)[C@H](O)CO | 3.26% (inactive) | –
Cc1ccccc1S | -0.857% [at 28.5 µM] (inactive) | –
CN(C)CCCO[C@@H]1[C@H]2OC(C)(C)O[C@H]2O[C@@H]1C(O)CO (stereo not given in full) | 28.1% [at 28.5 µM] (inactive) | –
CCCCC/C=C\C/C=C\CCCCCCCC(=O)NC(C)c1ccccc1 (stereo not given) | 7.36% [at 28.5 µM] (inactive) | –
CCOC(=O)CC(=O)C(=O)OCC | 34% (inactive) | –
Cc1cc(O)c2c(c1)C(=O)c1cc(O)cc(O)c1C2=O | 1.86% (inactive) | –
Cc1ccc2nc(-c3ccc(N)cc3)sc2c1S(=O)(=O)O | -20.6% [at 28.5 µM] (inactive) | –
CC/C=C\C/C=C\C/C=C\CCCCCCCC(=O)OCC | 1.31% (inactive) | –
NS(=O)(=O)c1ccc(C(=O)O)cc1 | 1.85% [at 28.5 µM] (inactive) | –
O=c1[nH]c2ccc(S(=O)CCN3CCC(Cc4ccc(F)cc4)CC3)cc2o1 (stereo not given) | 7.9% (inactive) | –
CC(C)c1ccc2cc(C(C)C)ccc2c1 | -33.7% (inactive) | –
CC(=O)Oc1cccc2c1C(=O)c1c(OC(C)=O)cc(C(=O)O)cc1C2=O | 3.56% [at 28.5 µM] (inactive) | –
C[C@@H](Oc1ccc(CNC(=O)c2cccnc2Oc2ccc3c(c2)OCO3)c(F)c1)C(=O)O | 17.4% (inactive) | –
COC(C)(C)CC(C)=O | 3.1% (inactive) | –

SMILES | activity, negative = inhibition | Potency
Cc1cc2nc(N)sc2cc1C | -3.92% (inactive) | –
COc1nccnc1NS(=O)(=O)c1ccc(N)cc1 | 3.04% [at 28.5 µM] (inactive) | –
Cc1oc(-c2ccccc2)nc1CCOc1cccc2c1ccn2CCC(=O)O | -24.5% (inactive) | –
O=CC=C(c1ccccc1)c1ccccc1 | – | 42.4 µM (active)
Nc1nc(Cl)cc(Cl)n1 | 11% (inactive) | –
CCCCNC(=S)NCCCC | -0.0979% (inactive) | –
Cc1cccc(C(=O)O)c1O | -17% [at 28.5 µM] (inactive) | –
COC(=O)C1=C(C)NC(C)=C(C(=O)O[C@@H]2CCCN(Cc3ccccc3)C2)[C@@H]1c1cccc([N+](=O)[O-])c1 | 3.79% [at 28.5 µM] (inactive) | –
C[C@H]1c2cccc(O)c2C(O)=C2C(=O)[C@]3(O)C(O)=C(C(N)=O)C(=O)[C@@H](N(C)C)[C@@H]3[C@@H](O)[C@@H]21 | 13% [at 28.5 µM] (inactive) | –
COC1CCC=CO1 (stereo not given) | -14.3% (inactive) | –
CSC(=O)c1cccc2nnsc12 | 1.53% (inactive) | –
NC(=O)c1c(Cl)cccc1Cl | -2.15% (inactive) | –
CS(=O)(=O)c1ccc([C@@H](CC2CCCC2)C(=O)Nc2cnccn2)cc1Cl | -8.08% (inactive) | –
CCC(C)(CCC(C)C)C(=O)O (stereo not given) | 5.71% (inactive) | –
O=C1Nc2ccc([N+](=O)[O-])cc2C1=O | -10% (inactive) | –
Cc1c(-c2ccc(O)cc2)n(Cc2ccc(OCCN3CCCCCC3)cc2)c2ccc(O)cc12 | -33.5% [at 28.5 µM] (inactive) | –
CCCOC(=O)CCCCC(=O)OCCC | 18.5% (inactive) | –
Oc1ccccc1F | 16.3% (inactive) | –
C=C(C)c1cccc(C(=C)C)c1 | 0.106% (inactive) | –
COCCc1ccc(OCC2CO2)cc1 (stereo not given) | -27.1% [at 28.5 µM] (inactive) | –
